Laboratory results as given in PubChem BioAssay AID1159580 (chemical genetic matrix, 2015).
“And” between values parts separate entries of the source, which are not always exact repeats. Equal values may be shown once. Screen size: about 5,500 compounds; about 2,000 (36%) were called active. Inconclusive results (about 18%) are left out. Rule as the data show it: active = normalized growth mostly below about 0.91 (no sharp cut-off); inconclusive = no clear call, values can overlap the other calls; inactive = mostly above about 0.92. The list shows a part of the results.

Test: chemical genetic growth profiling, strain panel (AID 1159580);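 also: tested at 20 µM; growth read once vehicle control cultures reached saturation at 30 °C; 1 = growth at the plate median or of vehicle wells; lower values mean less growth of the strain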
Conditions: S. cerevisiae deletion strains, growth OD

Measured: normalized growth

COc1cc(OC)c2c(c1)O[C@H](c1ccc(OC)c(OC)c1)[C@@H](O)C2
inactive: locus YAL021C, strain ccr4, active compounds read low 1.01 | locus YAL026C, strain drs2, active compounds read low 0.961 | locus YAL030W, strain snc1, active compounds read low 0.998 | locus YBL061C, strain skt5, active compounds read low 0.989 | locus YBR009C, strain hhf1, active compounds read low 1 | locus YBR021W, strain FUR4, active compounds read low 1.06 | locus YBR023C, strain chs3, active compounds read low 1 | locus YBR171W, strain sec66, active compounds read low 0.971 | locus YBR229C, strain ROT2, active compounds read low 1.01 | locus YBR231C, strain swc5, active compounds read low 0.981 | locus YBR279W, strain paf1, active compounds read low 1 | locus YCL011C, strain gbp2, active compounds read low 0.986 | locus YCL016C, strain dcc1, active compounds read low 1.02 | locus YCL029C, strain bik1, active compounds read low 1.02 | locus YCL061C, strain MRC1, active compounds read low 0.996 | locus YCL069W, strain vba3, active compounds read low 0.968 | locus YCR088W, strain abp1, active compounds read low 0.984 | locus YDL005C, strain med2, active compounds read low 0.985 | locus YDL035C, strain GPR1, active compounds read low 1.04 | locus YDL040C, strain nat1, active compounds read low 0.992 | locus YDL074C, strain BRE1, active compounds read low 1.11 | locus YDL101C, strain DUN1, active compounds read low 1.02 | locus YDL134C, strain PPH21, active compounds read low 1.09 | locus YDL185W, strain tfp1, active compounds read low 1.03 | locus YDL192W, strain arf1, active compounds read low 1 | locus YDR001C, strain nth1, active compounds read low 0.989 | locus YDR069C, strain doa4, active compounds read low 0.976 | locus YDR101C, strain arx1, active compounds read low 0.99 | locus YDR137W, strain rgp1, active compounds read low 0.949 | locus YDR159W, strain sac3, active compounds read low 0.95 | locus YDR162C, strain NBP2, active compounds read low 1.03 | locus YDR195W, strain ref2 0.976 | locus YDR297W, strain sur2, active compounds read low 0.988 | locus YDR318W, strain mcm21, active compounds read low 1.01 | locus YDR334W, strain swr1, active compounds read low 0.977 | locus YDR335W, strain msn5, active compounds read low 0.983 | locus YDR388W, active compounds read low 1.03 | locus YDR392W, strain spt3, active compounds read low 0.909 | locus YDR502C, strain sam2, active compounds read low 1.02 | locus YEL003W, strain gim4, active compounds read low 0.984 | locus YEL037C, strain rad23, active compounds read low 0.985 | locus YEL061C, strain CIN8 (second series), active compounds read low 0.976 | locus YER015W, strain faa2, active compounds read low 1.01 | locus YER016W, strain bim1, active compounds read low 0.992 | locus YER110C, active compounds read low 0.998 | locus YER111C, strain swi4, active compounds read low 0.994 | locus YER155C, strain BEM2 (second series), active compounds read low 0.947 | locus YER155C, strain BEM2, active compounds read low 1.01 | locus YER167W, strain BCK2, active compounds read low 1.01 | locus YFR010W, strain ubp6, active compounds read low 0.956 | locus YGL078C, strain dbp3, active compounds read low 1.02 | locus YGL086W, strain mad1, active compounds read low 1 | locus YGL167C, strain pmr1, active compounds read low 1 | locus YGL173C, strain kem1, active compounds read low 0.983 | locus YGL227W, strain vid30, active compounds read low 0.982 | locus YGL240W, strain doc1, active compounds read low 1 | locus YGL248W, strain PDE1, active compounds read low 1.05 | locus YGL253W, strain hxk2, active compounds read low 0.939 | locus YGR135W, strain pre9, active compounds read low 1.05 | locus YGR252W, strain gcn5, active compounds read low 1.08 | locus YHR013C, strain ard1, active compounds read low 1.01 | locus YHR027C, strain rpn1, active compounds read low 0.983 | locus YHR030C, strain SLT2, active compounds read low 0.996 | locus YHR079C, strain IRE1 (second series), active compounds read low 1.02 | locus YHR079C, strain IRE1, active compounds read low 0.992 | locus YHR094C, strain hxt1, active compounds read low 1.04 | locus YHR129C, strain ARP1, active compounds read low 1.02 | locus YHR142W, strain chs7, active compounds read low 0.993 | locus YHR200W, strain rpn10, active compounds read low 1.02 | locus YIL066C, strain RNR3, active compounds read low 1.03 | locus YIL073C, strain SPO22, active compounds read low 1.09 | locus YIL125W, strain kgd1, active compounds read low 0.99 | locus YIR030C, strain dcg1, active compounds read low 1.01 | locus YJL092W, strain hpr5, active compounds read low 0.985 | locus YJL095W, strain BCK1 (second series), active compounds read low 0.971 | locus YJL095W, strain BCK1, active compounds read low 1.1 and 0.993 | locus YJL115W, strain asf1, active compounds read low 0.994 | locus YJL129C, strain trk1, active compounds read low 0.965 | locus YJL134W, strain LCB3, active compounds read low 1.01 | locus YJL154C, strain vps35, active compounds read low 0.983 | locus YJL164C, strain tpk1, active compounds read low 1.02 | locus YJL166W, strain qcr8, active compounds read low 0.984 | locus YJL168C, strain set2, active compounds read low 1.01 | locus YJL187C, strain SWE1 (second series), active compounds read low 1.03 | locus YJL187C, strain SWE1, active compounds read low 0.988 | locus YJR043C, strain POL32, active compounds read low 1.04 | locus YJR066W, strain TOR1, active compounds read low 0.941 | locus YKL009W, strain mrt4, active compounds read low 1.05 | locus YKL068W, active compounds read low 1.01 | locus YKL085W, strain MDH1 (second series), active compounds read low 1.02 | locus YKL085W, strain MDH1, active compounds read low 1.02 | locus YKL160W, strain elf1, active compounds read low 1.02 | locus YKL190W, strain CNB1, active compounds read low 1.01 | locus YKR001C, strain vps1, active compounds read low 1.04 | locus YKR026C, strain gcn3, active compounds read low 0.975 | locus YKR091W, strain srl3, active compounds read low 0.996 | locus YLL001W, strain dnm1, active compounds read low 0.972 | locus YLL026W, active compounds read low 0.996 | locus YLL041C, strain sdh2, active compounds read low 0.993 | locus YLR027C, strain aat2, active compounds read low 0.994 | locus YLR039C, strain RIC1, active compounds read low 1.15 | locus YLR058C, strain SHM2, active compounds read low 1.02 | locus YLR102C, strain apc9, active compounds read low 1.01 | locus YLR113W, strain HOG1, active compounds read low 0.971 | locus YLR221C, strain rsa3, active compounds read low 0.953 | locus YLR258W, strain gsy2, active compounds read low 0.99 | locus YLR262C, strain YPT6 (second series), active compounds read low 0.956 | locus YLR268W, strain sec22, active compounds read low 1.02 | locus YLR320W, strain mms22, active compounds read low 0.979 | locus YLR330W, strain CHS5, active compounds read low 1.03 | locus YLR342W, strain FKS1, active compounds read low 0.997 | locus YLR357W, strain rsc2, active compounds read low 0.989 | locus YLR370C, strain arc18, active compounds read low 0.97 | locus YLR371W, strain rom2, active compounds read low 1.05 | locus YLR384C, strain iki3, active compounds read low 1.01 | locus YLR418C, strain cdc73, active compounds read low 1.09 | locus YML016C, strain PPZ1, active compounds read low 1.01 | locus YML032C, strain rad52, active compounds read low 1.01 | locus YML120C, strain ndi1, active compounds read low 1.01 | locus YML124C, strain tub3, active compounds read low 1 | locus YMR058W, strain fet3, active compounds read low 0.981 | locus YMR078C, strain ctf18, active compounds read low 1.03 | locus YMR125W, strain sto1, active compounds read low 0.982 | locus YMR129W, active compounds read low 0.999 | locus YMR205C, strain PFK2, active compounds read low 1.03 | locus YMR223W, strain ubp8, active compounds read low 1.01 | locus YMR231W, strain pep5, active compounds read low 0.973 | locus YMR263W, strain SAP30, active compounds read low 1.01 | locus YMR307W, strain GAS1, active compounds read low 1.22 | locus YNL067W, strain RPL9B, active compounds read low 1.02 | locus YNL071W, strain lat1, active compounds read low 0.989 | locus YNL153C, strain GIM3, active compounds read low 1.03 | locus YNL183C, strain NPR1, active compounds read low 0.931 | locus YNL209W, strain ssb2, active compounds read low 1.01 | locus YNL233W, strain BNI4, active compounds read low 1.07 | locus YNL248C, strain rpa49, active compounds read low 0.968 | locus YNL250W, strain rad50, active compounds read low 1.03 | locus YNL271C, strain bni1, active compounds read low 1.01 | locus YNL298W, strain CLA4, active compounds read low 1.03 | locus YNL307C, strain MCK1, active compounds read low 1.03 | locus YNL322C, strain KRE1 (second series), active compounds read low 1.01 | locus YNR049C, strain mso1, active compounds read low 0.988 | locus YNR052C, strain pop2, active compounds read low 1.04 | locus YOL006C, strain TOP1, active compounds read low 1.3 | locus YOL012C, strain htz1 1.07 | locus YOL147C, strain pex11, active compounds read low 1.01 | locus YOR001W, strain rrp6, active compounds read low 0.925 | locus YOR061W, strain CKA2, active compounds read low 1.02 | locus YOR069W, strain VPS5, active compounds read low 1.01 | locus YOR070C, strain gyp1, active compounds read low 1.01 | locus YOR080W, strain dia2, active compounds read low 0.971 | locus YOR083W, strain WHI5, active compounds read low 1.03 | locus YOR106W, strain vam3, active compounds read low 1.03 | locus YOR136W, strain idh2, active compounds read low 1.01 | locus YOR144C, strain elg1, active compounds read low 1 | locus YOR184W, strain ser1, active compounds read low 1 | locus YOR231W, strain MKK1, active compounds read low 1 | locus YOR265W, strain rbl2, active compounds read low 0.988 | locus YOR270C, strain vph1, active compounds read low 0.969 | locus YOR290C, strain snf2, active compounds read low 0.994 | locus YOR316C, strain cot1, active compounds read low 1.03 | locus YPL051W, strain arl3, active compounds read low 0.985 | locus YPL078C, strain atp4, active compounds read low 1.03 | locus YPL106C, strain sse1, active compounds read low 1.05 | locus YPL240C, strain hsp82, active compounds read low 0.992 | locus YPL256C, strain CLN2, active compounds read low 0.958 | locus YPR119W, strain clb2, active compounds read low 0.999 | locus YPR141C, strain kar3, active compounds read low 1.01 | locus YPR163C, strain tif3, active compounds read low 1.01 | locus YPR167C, strain met16, active compounds read low 1.03 | strain wtn01, active compounds read low 0.997
